A selection: hits, their analogues and other compounds. The true share with any hit is near 1.1%.
NR5A2 inv ag: NR5A2 inverse agonism in reporter assay; inhibition, % at 3.6 µM; hit rate 0.13% among 360,000; O00482; HEK293T StAR-luciferase reporter, LRH-1 transfected, 24 h;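 active = inhibition above the mean inhibition of all tested compounds plus 3 SD, cut at about 73% in these data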;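 also: 0% = DMSO wells and 100% = reporter-only cells lacking LRH-1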
NCOA1 inh: inhibits human SRC1 coactivator. Q15788. HEK293 GAL4-SRC1 luciferase reporter, luminescence. inhibition, % at 3.6 µM. hit rate 0.12% among 360,000. AID 588354;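 active = inhibition above the campaign mean plus 3 SD, with each screening campaign given its own cutoff, cut at about 60% in these data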;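 also: 0% = DMSO treated cells and 100% = gossypol at 36 µM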
Gli-Sufu block: antagonists of Gli-Sufu signaling; hit rate 0.74% among 340,000; AID 588413; inhibition, % at 5 µM; Sufu-KO-LIGHT fibroblasts, Gli luciferase reporter luminescence;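 active = inhibition above about 55%, limit read from the data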;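 also: 0% = DMSO-treated cells and 100% = wells with medium but no cells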
NCOA3 inh: human NCOA3 inhibition. Q9Y6Q9. HEK293 GAL4-SRC3 luciferase reporter, luminescence. inhibition, % at 3.6 µM. hit rate 0.17% among 360,000;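 active = inhibition above a per-campaign cutoff, the mean of all compounds plus 3 SD, cut at about 60% in these data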;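 also: 0% = DMSO-treated cells and 100% = gossypol-treated cells at 36 µM; higher means less SRC3-driven luciferase light from the GAL4 reporter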
Shn3 inh set2: reduces Shn3 3'UTR luciferase signal in osteoblasts; Clone20 osteoblast Shn3 3'UTR firefly luciferase, 24 h; inhibition, % at 12.5 µM; hit rate 0.52% among 360,000;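 active = mean inhibition of at least 75% with every replicate also reaching 75%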;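 also: 0% = median of neutral control wells and 100% = pilot-screen positive control compound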
NCOA2 inhibitor: inhibits human steroid receptor coactivator 2. HEK293 GAL4-SRC2 luciferase reporter, luminescence. AID 651957. inhibition, % at 9 µM. hit rate 0.17% among 370,000. Q15596;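 active = inhibition above the mean inhibition of all tested compounds plus 3 SD, set per campaign, cut at about 52% in these data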;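 also: 0% = DMSO treated cells and 100% = cells given Gossypol at 36 µM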
Numbers without * were called inactive; x = not tested or not shown.

SMILES	NR5A2 inv ag	NCOA1 inh	Gli-Sufu block	NCOA3 inh	Shn3 inh set2	NCOA2 inhibitor
COc1ccc(Nc2ncnc3ccc(Br)cc23)cc1OC	10	61*	-33	47	11	x
O=C(CCN1C(=O)/C(=C/c2ccccc2Cl)SC1=S)Nc1ccccc1C(=O)O	4	-22	7	4	-8	8
CC(=O)N(C1CC(C)C(C#N)(C#N)C1(C#N)C#N)N(C)C (stereo unspecified)	4	-14	1	11	93*	-27
COC(=O)c1ccccc1NC(=O)c1nc(S(=O)(=O)Cc2ccccc2)ncc1Cl	15	-11	0	20	95*	-11
Cc1nc2ccccc2n1Cc1ccc(Cl)cc1	47	-14	42	13	88*	27
CC(C)(C)C1CCc2c(sc(NC(=O)CSc3ncn[nH]3)c2C#N)C1 (stereo unspecified)	-1	15	3	2	29	6
CC(Cl)=CCn1c(NCCc2ccccc2)nc2c1c(=O)n(C)c(=O)n2C	22	-3	x	22	92*	1
C#CCn1c(=NC(=O)c2ccc(S(=O)(=O)N3CCc4ccccc4C3)cc2)sc2cc(S(N)(=O)=O)ccc21	1	-20	0	17	97*	x
O=C(CSc1nc2sc3c(c2c(=O)n1-c1ccc(Cl)cc1)CCC3)Nc1ccc(C(=O)O)cc1	x	x	x	x	x	-16
O=C(N/N=C/c1sc(N2CCOCC2)nc1-c1ccccc1)c1cccc(S(=O)(=O)N2CCCC2)c1	86*	65*	-4	76*	90*	20
COc1cc2c(c(OC)c1)[C@H](/C=C/c1ccccc1)[C@@H]([C@H](O)CO)OC2	x	x	x	x	x	10
CCOc1cc(/C=N/NC(=O)c2cccnc2)ccc1O	38	11	2	7	-16	-8
CC(=O)c1ccc(S(=O)(=O)Nc2ccc(-n3c(C)nc4ccccc4c3=O)cc2)cc1	7	7	7	-3	-33	-19
COC(=O)c1ccccc1NC1=C/C(=N\S(=O)(=O)c2ccc(C(=O)O)cc2)c2ccccc2C1=O	18	-16	5	2	80	x
CC1CCC(C(C)C)C(OC(=O)Cn2c(-c3ccc(Cl)cc3)[n+](C)c3ccccc32)C1 (stereo unspecified)	26	18	72*	31	68	7
Cc1ccc(CNC(=O)c2ccc(N3CCCC3=O)cc2)cc1	-12	3	0	3	17	-7
Cc1cc2c(NCCc3ccccc3)ncnc2s1	-53	-26	x	-41	48	7
COc1cc(N2C(=O)C=CC2=O)ccc1N1C(=O)C=CC1=O	7	-50	17	-37	98*	11
O=C(c1ccc(S(=O)(=O)c2ccc(F)cc2)c([N+](=O)[O-])c1)N1CCCCCC1	30	6	48	37	92*	39
COc1ccc(/C=C2\SC(=S)N(CCCC(=O)Nc3ccc(O)cc3)C2=O)cc1	11	9	39	19	9	60*
COc1ccccc1CN(C)C(=O)C1CCCN(c2nc3ccccc3o2)C1 (stereo unspecified)	x	x	x	x	x	15
CCCCCCCCCC[n+]1cccc2c3ccccc3ccc21	90*	58	89*	82*	84	44
N=c1c2c(n(Cc3ccc(F)cc3)c3c1CCC3)CCC2	74*	36	47	50	61	16
C=Cc1ccc(C(=O)Nc2nnc(-c3cccnc3)s2)cc1	x	x	x	x	x	-40
ClC1=C(Cl)C(Cl)=C(Cl)C1=C/C=C/c1ccccc1	4	-4	79*	13	90*	-3
SMILES	NR5A2 inv ag	NCOA1 inh	Gli-Sufu block	NCOA3 inh	Shn3 inh set2	NCOA2 inhibitor
C=CC[n+]1c(-c2ccc(OCC)cc2)csc1NNC(=O)Nc1ccccc1	-15	-2	36	9	88*	-8
Brc1ccc(Cn2nnc(-c3ccc(N4CCOCC4)cc3)n2)cc1	x	x	x	x	x	-29
C#CCNC(=O)C[C@@H]1C(=O)N(CC=C)/C2=C/CCCCC[C@]21C(=O)OCC	x	x	x	x	x	-30
O=C(O)CCC(=O)Nc1cccc(-c2csc(-c3ccccc3)n2)c1	18	0	0	29	16	52*
C=CCN=c1scc(C)n1/N=C/c1ccc(O)c(O)c1	-66	-65	40	-59	92*	-30
O=C(Nc1cc(S(=O)(=O)Nc2ccc(Cl)cc2)ccc1O)c1ccc(S(=O)(=O)N2CCCCCC2)cc1	-13	-1	3	18	3	-12
COc1cccc(Cn2cc(COC(=O)N3CCCC3)nn2)c1	x	x	x	x	x	7
CCOC(=O)c1cnc(-n2nc(C)cc2C)nc1NNc1nc(C)cc(C)n1	6	-1	1	6	-22	-35
OC(c1ccccc1)C(O)C(c1ccccc1)N1CCCCC1 (stereo unspecified)	-3	-14	2	1	92*	9
Cc1cccc(-c2cccc3c4c([nH]c23)[C@@H]2C[C@H](N(C)C(=O)Nc3ccccc3)[C@H]([C@H](C)O)C(=O)N2CC4)c1	x	x	x	x	x	-1
O=C(NCCc1c[nH]c2ccccc12)c1ccc([N+](=O)[O-])o1	55	22	x	2	-6	52*
N#Cc1c(NC(=O)CSc2ncn[nH]2)sc2c1CCCC2	39	23	22	26	58	75*
CCn1c(C)[n+](Cc2ccccc2)c2ccc(C(=O)OC)cc21	11	-4	6	19	-11	-29
Cc1noc(C)c1C(=O)OCC(=O)Nc1cccc(S(=O)(=O)N(C)C)c1	13	10	-20	20	-1	-5
CCOC(=O)Cn1cc(CN2C(C(=O)OC)CN(Cc3ccc(Cl)cc3)CCS2(=O)=O)nn1 (stereo unspecified)	x	x	x	x	x	24
C[n+]1c2n(c3ccccc31)N=C(c1cc(C(C)(C)C)c(O)c(C(C)(C)C)c1)CS2	79*	7	89*	60	90*	9
CC1C/C(=C/c2ccccn2)C(=O)/C(=C/c2ccccn2)C1 (stereo unspecified)	51	-373	34	-50	95*	x
COc1ccc(N2C(=O)CC(Sc3nnnn3-c3ccc(F)cc3)C2=O)cc1 (stereo unspecified)	-16	-14	-3	11	73	7
CCc1cc(C(=O)N/N=C/c2ccc(O)cc2O)c2ccccc2n1	-3	10	13	16	93*	20
O=C1NC(=O)C(c2ccc(F)cc2)N1 (stereo unspecified)	89*	90*	29	89*	-15	6
O=[N+]([O-])c1ccc(Sc2nc3ccccc3o2)c([N+](=O)[O-])c1	-4	-7	4	-10	98*	9
CN1/C(=C\C=C2/SC(=S)NC2=O)C(C)(C)c2ccccc21	27	23	71*	20	84	34
C=C1CCC2C(C)(C)[C@H](O)CC[C@@]2(C)[C@@H]1COc1cc(=O)oc2ccccc12 (stereo partly specified)	9	13	8	-22	-12	x
c1ccc(-c2ccc(C3=Nn4c(nnc4-c4ccncc4)SC3)cc2)cc1	x	x	x	x	x	7

Assay outcomes (PubChem BioAssay)
